RE007 growth inh: less growth of the S. pombe RE007 Vpr strain. S. pombe RE007 Vpr strain, BacTiter-Glo ATP luminescence, 24 h. actives 0.21% (n = 360,000). Potency, µM (titrated, usually from 92.2 µM), inactives show at the top dose activity change, negative = less growth, most hits filed as inhibitors. AID 651644; active = well fitted falling curve with a large enough effect; inconclusive = small, poorly fitted or top-dose-only effect; inactive = no such curve, though single readings can be large or run the other way; note: nearly all actives have a fitted effect of over 50% in size
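Fission yeast strain RE007, carrying one chromosomally integrated HIV-1 vpr copy, was seeded at OD 0.01 in PMG+AL medium with 23 nL pinned compound. After 24 h at 30 °C and 99% humidity, viability was read by BacTiter-Glo luminescence.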
AmpC inh no detg: blocks E. coli AmpC beta-lactamase in detergent-free assay; P00811; AmpC nitrocefin hydrolysis, absorbance 480 nm, 0.0001% Triton; actives 0.52% (n = 330,000); Potency, µM (titrated, usually from 57.1 µM), inactives show top-dose activity change, negative = inhibition, actives largely listed as inhibitors;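 note: plate controls were no compound for no effect and no enzyme for full effect; nearly all actives have a fitted effect of over 20% in size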
Target sequence (P00811 whole entry, looked up): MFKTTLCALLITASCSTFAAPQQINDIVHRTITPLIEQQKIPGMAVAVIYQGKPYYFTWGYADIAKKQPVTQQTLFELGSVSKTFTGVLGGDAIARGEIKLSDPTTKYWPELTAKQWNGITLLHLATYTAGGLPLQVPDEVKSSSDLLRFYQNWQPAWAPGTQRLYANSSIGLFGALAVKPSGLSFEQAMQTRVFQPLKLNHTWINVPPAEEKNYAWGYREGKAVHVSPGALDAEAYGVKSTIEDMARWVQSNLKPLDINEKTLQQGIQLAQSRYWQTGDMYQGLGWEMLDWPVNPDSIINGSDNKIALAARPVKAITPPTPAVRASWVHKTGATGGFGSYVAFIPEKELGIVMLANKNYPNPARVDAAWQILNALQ
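AmpC (5.3 nM in the dispensed reagent) in 20 mM phosphate pH 7.0 with 0.01% (detergent screen) or 0.0001% Triton X-100 was preincubated with compounds for 15 min at room temperature. Nitrocefin was then added from an 800 uM solution, and hydrolysis was followed at 480 nm.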
AMA1 RON2 block: AMA1-RON2 (P. falciparum) interaction inhibition. Potency, µM (top dose mostly 58.2 µM), without a hit: at the highest dose activity change, negative = inhibition, most hits filed as inhibitors. actives 0.2% (n = 360,000). AID 720542. AlphaScreen AMA1-biotinylated RON2 peptide binding;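 note: 0% = vehicle wells and -100% = peptide control; nearly all actives have a fitted effect of over 45% in size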
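AMA1 (3D7) with his tag at 25 nM final met compounds first, then biotinylated RON2 peptide at 25 nM; detection used donor plus acceptor beads, 10 µg/mL apiece, read by AlphaScreen after 30 min at room temperature.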
Sm TGR inh: S. mansoni TGR enzyme inhibition; actives 3% (n = 360,000); Potency, µM (top dose mostly 114 µM), for the others: at the top dose activity change, negative = inhibition, hits mostly inhibitors; purified TGR, DTNB reduction, TNB absorbance 405 nm; note: nearly all actives have a fitted effect of over 60% in size
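First, TGR (20 nM dispensed) and NADPH were mixed with compound. Second, a 15 min room-temperature incubation followed. Third, further NADPH and then DTNB were added to start the reaction. Finally, TNB absorbance was monitored kinetically.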
AmpC inh detg: blocks E. coli AmpC beta-lactamase in detergent assay; P00811; AmpC hydrolysis of nitrocefin, absorbance 480 nm, 0.01% Triton; Potency, µM (doses to about 114 µM), for inactives: top-dose activity change, negative = inhibition, usual class: inhibitors; actives 0.041% (n = 370,000); AID 485294;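 note: 0% = no-compound wells and -100% = no-enzyme wells; nearly all actives have a fitted effect of over 25% in size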
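20 mM phosphate pH 7.0 + 0.01% (detergent screen) or 0.0001% Triton X-100; 5.3 nM AmpC reagent; cpd preinc 15 min RT; nitrocefin (800 uM stock) to start; A480 q20 s × 4 min; Activity was normalised to no-enzyme and no-compound control wells.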
The depositor's hits bear a star; ? = inconclusive; / = not tested or not shown; [ ] = remark or other dose. Sampled rows, rich in hits. Any-hit rate of the full collection: about 3.2%. Unless noted, calls come from the whole dose curve; as a rule, active = well fitted curve in the direction sought with a large enough effect; inconclusive = small, poorly fitted or top-dose-only effect, or another doubt; inactive = no such curve, though single readings can be large; an effect the other way counts as inactive or inconclusive. Unless noted, % is set by controls: 0 for no effect and ±100 for the full control effect; potency is the fitted concentration of half-maximal effect.

SMILES	RE007 growth inh	AmpC inh no detg	AMA1 RON2 block	Sm TGR inh	AmpC inh detg
COC(=O)C1=C(C)N(CC2CCCO2)C(=O)/C1=C\c1ccc(O)cc1 (stereo not given)	-9%	0%	-4%	50µM*	4%
Cc1ccc(O)c(NC(=O)CCS(=O)(=O)c2nc(-c3cccs3)cc(C(F)(F)F)n2)c1	/	/	/	18µM*	7%
COc1ccc(C)cc1NC1=C(Cl)C(=O)N(C2CCCCC2)C1=O	-19%	-38%	-22%	45µM*	-1%
CC(=O)Nc1ccc(C(=O)/C=C/c2ccco2)cc1	-28%	-33%	-17%	8.9µM*	-10%
O=C1C=C(N2CCOCC2)CCC1	9%	/	6%	/	/
COc1ccc(Nc2ncc(C(=O)Nc3ccc(F)cc3F)c3ccccc23)cc1	/	/	/	11%	13%
O=C(NC1CCCCC1)c1nn2c(C(F)(F)F)cc(-c3ccco3)nc2c1Br	9%	-19%	-2%	25µM*	-4%
O=C1c2c(O)cccc2C(C2OC(CO)[C@@H](O)[C@H](O)[C@H]2O)c2cc(CO)cc(O)c21 (stereo not given in full)	-29%	143%	1%	40µM*	8%
Cc1ncccc1C(=O)N1CCCC(C(=O)c2ccc3c4c(cccc24)CC3)C1 (stereo not given)	5%	218%	1%	10%	0%
COc1cc2c(cc1OC)C(c1ccc(F)cc1)N(c1cccc(C#N)c1)C(=O)C2 (stereo not given)	/	/	/	-1%	0%
COc1ccc(-n2ncc3c2ncn2nc(-c4ccc(OC)c(OC)c4)nc32)cc1	/	/	/	11%	13%
Cc1ccc(NC(=O)C2CCCN2S(=O)(=O)c2ccc3c(c2)C(C)(C)C(=O)N3C)cc1 (stereo not given)	/	/	/	10%	-2%
Cc1ccc(CN(C(=O)COc2ccc(Cl)cc2)c2ccccn2)o1	/	/	/	-33%	22%
C#CCNC(=O)C1=C[C@@H](C2CCCCC2)C[C@@H](OCc2ccc(CO)cc2)O1	-3%	39%	-1%	22µM*	5%
Cc1csc2ncc(C(=O)Nc3cccc(C(F)(F)F)c3)c(=O)n12	-24%	-14%	9%	-1%	-7%
Cc1cc(O)c(C(=O)/C=C/c2ccccc2)c(=O)o1	-5%	-56%	79%	?	2%
COc1cccc(Nc2nc3ccccc3c(=O)[nH]2)c1	0%	10µM*	-5%	0%	2%
Cc1ccc(-n2nnnc2Sc2ccc(S(=O)(=O)NCCN(C)C)cc2[N+](=O)[O-])cc1	/	58%	-5%	25µM*	-11%
CC(=O)n1cc([C@@H]2C=C(C(=O)NCc3ccccc3)O[C@H](OCc3ccc(CO)cc3)C2)c2ccccc21	7%	7%	-3%	50µM*	13%
CC1CN(CCOc2ccccc2C(C)C)CC(C)O1 (stereo not given)	-5%	31%	20µM*	16%	-5%
CCOc1ccc(CNC(=O)c2cnc3sc(N4CCOCC4)nn3c2=O)cc1OC	/	/	/	-2%	-4%
CC1CC(C)CN(c2ccc(C(=O)NCc3ccc4c(c3)OCO4)cc2[N+](=O)[O-])C1 (stereo not given)	12%	3.2µM*	?	-2%	-4%
C=CCc1cc(C(=O)N2CCCCC2)ccc1O	4%	-16%	3%	3%	1%
COc1ccccc1N1CCN(/N=C/C=C\c2ccco2)CC1	-16%	20%	?	40µM*	5%
COc1cccc(OC)c1-c1nn2c(-c3cc(-c4ccccc4)n[nH]3)nnc2s1	7%	30%	-23%	13µM*	?
CN(C(=O)C=Cc1ccco1)c1ccccc1	-24%	/	5%	/	/
CCn1c(-c2cc(C3CC3)nc3ccccc23)n[nH]c1=S	/	-48%	14%	45µM*	-8%
Cc1cccc(-n2ncc3c(N4CCCC(C)C4)ncnc32)c1 (stereo not given)	/	/	/	12%	11%
